These results are taken from PubChem BioAssay (NCATS).

Results filed as inconclusive are left out. A call without a number means that no potency is given here. Calls of active or inactive are those of the source. Calls follow the shape of the dose curve; as a rule, active = well fitted inhibition curve with a large enough effect; inconclusive = small, poorly fitted or top-dose-only effect; inactive = flat fitted curve, though single readings scatter.

This test relates to CP203. As to the kind of experiment: qHTS profiling for inhibitors of Plasmodium falciparum proliferation (AID 504749). Also: nearly all actives have a fitted effect of over 60% in size. As to conditions: P. falciparum in erythrocytes, SYBR Green DNA, 72 h; series mostly up to 28.7 µM. The procedure, abridged:
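Quantitative HTS: compounds pinned into medium, infected erythrocytes added (0.3% parasitemia, 2.5% hematocrit), 72 h culture at 37 C under 5% CO2. Saponin/Triton lysis with SYBR Green I, overnight RT, then fluorescence read.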
Regarding `[O-][n+]1cccc(CO)c1`, the Potency entry is “inactive”.
For `Cc1cccc(C)c1NC(=O)CN(CC(=O)O)CC(=O)O`, the Potency result is “inactive”.
Take `O=C(O)[C@@H]1CSCN1`: the Potency result was “inactive”.
Consider `COc1cc2[nH]c(=O)[nH]c(=O)c2cc1OC`, for which the Potency entry is “inactive”.
As to `N[C@@H](CSCCCO)C(=O)O`, the Potency result was “inactive”.
Regarding `O=c1[nH]c(=O)c2[nH]c(=O)[nH]c2[nH]1`, the Potency entry was “inactive”.
Consider `CCCCCCCCCCCCCCCCCCOCC(O)CO` (stereo unspecified), for which the Potency result is “inactive”.
In the case of `O=C(O)c1ccccc1-c1ccc(C(F)(F)F)cc1`, the Potency result is “inactive”.
Regarding `C[C@](N)(Cc1ccc(O)cc1)C(=O)O`, the Potency result was “inactive”.
Consider `O=C1OC(OC(=O)c2cccnc2Nc2cccc(C(F)(F)F)c2)c2ccccc21` (stereo unspecified), for which the Potency entry was “inactive”.
As to `Nc1ccc(S(=O)(=O)Nc2ccccc2)cc1`, the Potency entry was “inactive”.
`NC(=O)NNc1ccccc1`: the Potency entry was “inactive”.
In the case of `CC1(C)[C@@H]2CC[C@@]1(C)C(=O)C2`, the Potency entry is “inactive”.
Take `CCC(=O)Nc1ccc(O)cc1`: the Potency entry was “inactive”.
As for `CC1(C)CO[C@@H](CC(=O)O)CN1`, the Potency entry was “inactive”.
The result for `CCCCc1ncc(/C=C(\Cc2cccs2)C(=O)O)n1Cc1ccc(C(=O)O)cc1` reads “inactive”; that for `NCCNCCNCCNCCN`, “inactive”; that for `CCN(CC)CCSC(=O)C(c1ccccc1)c1ccccc1`, “inactive”.
Turning to `C=Cc1c(C)c2cc3[nH]c(cc4nc(cc5nc(cc1[nH]2)C(C)=C5CCC(=O)O)C(CCC(=O)O)=C4C)c(C)c3C=C`, the Potency entry is “inactive”.
As to `NCC(=O)CCC(=O)O`, the Potency entry was “inactive”.
The result for `COc1cc(C(=O)N2CCOCC2)cc(OC)c1OC` reads “inactive”.
For `Cc1cccc(Nc2cc(Cl)nc(SCC(=O)O)n2)c1C`, the Potency entry was “inactive”.
The result for `O=C(O)COc1nn(Cc2ccccc2)c2ccccc12` reads “inactive”; that for `CC(=O)NC(Cc1ccccc1)C(=O)O` (stereo unspecified), “inactive”.
With `Cc1cc(CC(=O)O)n(C)c1C(=O)c1ccc(Cl)cc1`, the Potency entry is “inactive”.
Consider `CCCOC(=O)c1ccccc1`, for which the Potency result was “inactive”.
Consider `CCCCC(CC)COC(=O)c1ccccc1O` (stereo unspecified), for which the Potency entry is “inactive”.
The result for `Oc1cccc(O)c1` reads “inactive”.
With `CC(=O)CCC(=O)O`, the Potency result is “inactive”.
For `COc1cc(C)c(Cc2cnc(N)nc2N)cc1OC`, the Potency result was “inactive”.
Turning to `CCN(CC)CCNC(=O)c1cc(Cl)c(N)cc1OC`, the Potency entry was “inactive”.
In the case of `CCCn1cnc2c1c(=O)n(CCCCC(C)=O)c(=O)n2C`, the Potency entry was “inactive”.
As to `O=C1c2c(O)cccc2Cc2cccc(O)c21`, the Potency result is “inactive”.
Consider `Cc1ncc(COP(=O)(O)O)c(C=O)c1O`, for which the Potency result is “inactive”.
The result for `O=c1cc(CO)occ1O` reads “inactive”; that for `COc1ccc2c(c1)C(=O)N(CCc1ccc(S(=O)(=O)NC(=O)NC3CCCCC3)cc1)C(=O)C2(C)C`, “inactive”.
